In ChEMBL document CHEMBL3988442, “University of Dundee, Small-Polar-MMV Screening Library” (2021) one finds Percent Effect data, which are given here for 46 molecules.

In test [1] the target is T1, Aspartate--tRNA(Asp/Asn) ligase (Mycobacterium tuberculosis (strain ATCC 25618 / H37Rv)) (UniProt P9WFW3). Also: in the data most compounds retested in dose-response had high values.
T1 sequence (whole entry): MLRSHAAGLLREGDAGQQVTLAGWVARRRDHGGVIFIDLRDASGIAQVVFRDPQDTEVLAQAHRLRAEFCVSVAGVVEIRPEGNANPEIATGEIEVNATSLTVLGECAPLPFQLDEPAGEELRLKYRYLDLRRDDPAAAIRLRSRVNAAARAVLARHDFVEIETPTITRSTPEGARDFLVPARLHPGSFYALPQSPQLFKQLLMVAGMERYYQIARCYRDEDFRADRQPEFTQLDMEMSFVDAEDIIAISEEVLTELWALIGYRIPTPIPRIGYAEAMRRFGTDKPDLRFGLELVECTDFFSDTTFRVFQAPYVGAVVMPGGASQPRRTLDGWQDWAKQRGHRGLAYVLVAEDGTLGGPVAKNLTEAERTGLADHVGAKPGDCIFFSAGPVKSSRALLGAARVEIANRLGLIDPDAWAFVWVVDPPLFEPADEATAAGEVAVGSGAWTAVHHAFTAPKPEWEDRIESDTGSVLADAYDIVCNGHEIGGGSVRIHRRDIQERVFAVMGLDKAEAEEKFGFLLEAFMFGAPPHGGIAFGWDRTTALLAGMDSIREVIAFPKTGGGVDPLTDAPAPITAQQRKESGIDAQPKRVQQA
Kind of test: Assay for Asp RNA synthetase-1 from Mycobacterium tuberculosis. The note with it: 30 µM. The arrangement: scale not given: direction of the effect not stated beside the values. It counts as functional.

The target of test [2] is Shiga toxin 2 (Escherichia coli O157:H7) (UniProt P09385+P09386). Kind of test: E. coli 0.157:H7 Shiga Toxin SOP - stx2 screening assay. The arrangement: scale not given: direction of the effect not stated beside the values. It counts as functional. The note with it: 30 µM.

Regarding `O=C(COC[C@H]1CC[C@H]2[C@H](CCN2c2ncccn2)O1)N1CCCC1`, the Percent Effect in test [1] was -2.51%; in test [2], -24.1%.
As for `CCc1ccc(C(=O)N2CCN(CCS(C)(=O)=O)CC2)o1`, the Percent Effect in test [1] was -3.52%; in test [2], 24.9%.
`CC(C)n1ncc2c1NC(=O)CSC2C(C)(C)C` (configuration not stated): the Percent Effect is -2.73% in test [1] and -13.8% in test [2].
Turning to `CC(=O)Nc1nc(CN2CCCC2c2cnn(C)c2)cs1` (configuration not stated), the results for the Percent Effect in test [1] and in test [2] were -1.4% and -28.6%, respectively.
Consider `N#Cc1cccnc1N1CCC2(CCCN(C3CCOCC3)C2=O)C1` (configuration not stated), for which the figures for the Percent Effect in test [1] and in test [2] were -3.99% and -16.3%, respectively.
`Cc1ccc(CN2CC[C@H]3OCC[C@@H](c4nc(C)no4)[C@H]3C2)cc1`: the values for the Percent Effect in test [1] and in test [2] were -5.18% and 8.54%, respectively.
With `CN(C)C(=O)[C@H]1C[C@@H]2CCN(C3CCOCC3)C[C@H]2O1`, the Percent Effect was -3.87% in test [1] and -13.4% in test [2].
In the same order, the values of `CC(C)c1cc(NCC(O)c2ccc(F)cc2)n2nccc2n1` (configuration not stated) are -1.84% and 7.39%.
Turning to `CCNC(=O)c1ccoc1CN1c2ccccc2CC1C` (configuration not stated), the Percent Effect in test [1] is 2.94%; in test [2], -19.2%.
As to `COc1ccc(CCC(=O)N2CCCC2Cn2cc(C)cn2)cc1F` (configuration not stated), the Percent Effect in test [1] was -1.15%; in test [2], 18.7%.
As to `Cc1ccsc1CN(Cc1ccccn1)CC(C)C`, the values for the Percent Effect in test [1] and in test [2] were -2.01% and -3.58%, respectively.
Take `O=C(NCCCN1CCOCC1)c1cc(-c2ccco2)[nH]n1`: the Percent Effect in test [1] was -0.98%; in test [2], -21.1%.
`Cn1cc(C(=O)NC2CCN(Cc3ccn(C)c(=O)c3)CC2)cn1`: the Percent Effect in test [1] is 1.68%; in test [2], -28%.
As for `CC(O)CN(CC(=O)NC(=O)NCC(F)(F)F)c1ccccc1` (configuration not stated), the Percent Effect in test [1] was -7.32%; in test [2], 29.2%.
Take `COc1ccc(C2Nc3ccccc3C3=NCCCN32)cc1OC` (configuration not stated): the Percent Effect in test [1] was 3.81%; in test [2] it was -2.36%.
The like results for `CCCNC(=O)CNc1cc(C(=O)N2CCSCC2)ccc1C` were, in that order, -2.64% and -9.17%.
For `COCCn1cc(C(=O)N2CCCC2c2cc(C)no2)ccc1=O` (configuration not stated), the figures for the Percent Effect in test [1] and in test [2] were -2.11% and 3.38%, respectively.
For `COc1cccc(-c2nc(CNCCn3cccn3)cs2)c1`, the Percent Effect in test [1] is -2.68%; in test [2] it was -60.9%.
Take `c1ccc(-c2noc(CN3CCC(c4ccn[nH]4)CC3)n2)cc1`: the values for the Percent Effect in test [1] and in test [2] were 0.903% and -15.7%, respectively.
In the same order, the values of `Cc1cc(CC(=O)N(CC2CN(C)CCO2)c2nccs2)no1` (configuration not stated) are -0.67% and -18.7%.
Take `O=C1NC(c2ccccc2)=N[C@@]12CC[C@@H]1CN(CC3CCOCC3)C[C@@H]12`: the Percent Effect in test [1] is 1.31%; in test [2], -0.652%.
In the same order, the values of `CC(C)CNC(=O)NC(=O)CNc1ccccc1SCC(C)C#N` (configuration not stated) are -5.03% and 4.99%.
The like results for `O=C(Nc1cccnc1)[C@H]1C[C@@H]2CN(C(=O)NC3CCCC3)C[C@H]1O2` were, in that order, 2.61% and -2.93%.
On to `Cc1cc(=O)n(CC(=O)Nc2ccc(C(N)=O)cc2)nc1C`, for which the Percent Effect in test [1] was -0.0781%; in test [2] it was -33%.
The like results for `CCOCC1CN(C(=O)C2=CCCC2)Cc2cnn(CC)c21` (configuration not stated) were, in that order, -0.107% and 3.46%.
Turning to `Cn1cc(CN2CCCC3(CCN(c4nncs4)C3)C2)cn1` (configuration not stated), the figures for the Percent Effect in test [1] and in test [2] were 6.31% and -11.3%, respectively.
Take `O=C(CO)N1CCc2onc(Cn3cccn3)c2C1`: the values for the Percent Effect in test [1] and in test [2] were -1.21% and 7.04%, respectively.
On to `CN(C)C(=O)[C@@H]1CCO[C@@H]2CCN(Cc3ccccc3)C[C@@H]21`, for which the Percent Effect in test [1] is 2.24%; in test [2] it was -27%.
In the same order, the values of `O=C(C1CCC1)N1CCN(C(=O)c2cnccn2)[C@H]2CS(=O)(=O)C[C@H]21` are -2.93% and -12.2%.
For the molecule `C1CC(CN2CCOCC3(CCN(C4CCOCC4)C3)C2)CCO1` (configuration not stated), the Percent Effect was 3.19% in test [1] and -4.37% in test [2].
As for `O=C(NCCCn1cncn1)NCC(c1ccccc1)N1CCCC1` (configuration not stated), the Percent Effect in test [1] was 0.0576%; in test [2] it was -13%.
For the molecule `CCOCCCn1c(NC(=O)c2cnn(C)c2)nc2ccccc21`, the Percent Effect is -2.49% in test [1] and 22.6% in test [2].
Take `Cc1cccc(C(=O)NCc2ccnc(N(C)C)c2)n1`: the Percent Effect was -1.33% in test [1] and -8.62% in test [2].
In the case of `COC1CC2(CCN(Cc3ccc4c(c3)OCO4)CC2)C1`, the Percent Effect in test [1] was -2.25%; in test [2], -2.07%.
In the same order, the values of `Cc1noc(C)c1-c1cccc(CC2CCN(C(=O)c3cc[nH]n3)C2)n1` (configuration not stated) are -1.22% and 4.37%.
In the case of `COc1ccnc(N2CCN(C(=O)c3cnn(C)c3C3CC3)CC2)n1`, the Percent Effect in test [1] is -3.2%; in test [2], 11.7%.
In the same order, the values of `CSCC(=O)N1C[C@H]2CC[C@@H]1CN(Cc1ccccc1)C2` are 4.28% and -4.7%.
Consider `CN1CCCC(Cc2ccnc3ccncc23)CC1` (configuration not stated), for which the Percent Effect is -3.5% in test [1] and -21.3% in test [2].
Consider `Cc1nnc(SCC(=O)N2CCC3(CC2)c2ccccc2CC3O)o1` (configuration not stated), for which the Percent Effect in test [1] is 4.4%; in test [2] it was -18.7%.
With `Cc1ccc(NC2CCN(C(=O)c3cccc4ncccc34)CC2)nn1`, the Percent Effect is 3.98% in test [1] and -2.02% in test [2].
The like results for `CCc1nnc2n1CCN(C(=O)Cc1csc(-c3ccco3)n1)C2` were, in that order, -2.26% and -3.06%.
`Cc1ncsc1CCC(=O)N1CCCC[C@H](N(C)C)C1`: the values for the Percent Effect in test [1] and in test [2] were -3.74% and 3.62%, respectively.
On to `OC(CN(Cc1ccccc1)Cc1ccncc1)c1cccs1` (configuration not stated), for which the Percent Effect in test [1] is -1.23%; in test [2], 4.51%.
As to `O=C1COC2(CCN(Cc3ccccn3)CC2)CN1CC1CC1`, the Percent Effect in test [1] was 4.21%; in test [2], -7.99%.
In the same order, the values of `c1cnn(CC2CN(c3ncnc4sccc34)CCO2)c1` (configuration not stated) are 2.38% and -6.78%.
As for `CC(=O)N(Cc1noc(C)n1)C1CCN(Cc2cc(C)on2)C1` (configuration not stated), the figures for the Percent Effect in test [1] and in test [2] were 4.07% and 11%, respectively.
